SMILES strings stand for the structures. Results filed as inconclusive are left out. Entries that show only a call come without a potency. Active and inactive are the calls of the source. Unless noted, calls come from the whole dose curve; as a rule, active = well fitted inhibition curve with a large enough effect; inconclusive = small, poorly fitted or top-dose-only effect; inactive = flat fitted curve, though single readings scatter.

Calcium and integrin-binding protein 1 (Homo sapiens), sequence (Q99828 whole entry, looked up): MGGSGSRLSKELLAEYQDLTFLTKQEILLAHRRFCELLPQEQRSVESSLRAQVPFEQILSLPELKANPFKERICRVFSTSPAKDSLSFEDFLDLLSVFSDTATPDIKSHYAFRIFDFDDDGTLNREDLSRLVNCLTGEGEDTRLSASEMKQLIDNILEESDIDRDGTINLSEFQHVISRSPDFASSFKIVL
Ubiquitin carboxyl-terminal hydrolase 1 (Homo sapiens), sequence (O94782 whole entry, looked up): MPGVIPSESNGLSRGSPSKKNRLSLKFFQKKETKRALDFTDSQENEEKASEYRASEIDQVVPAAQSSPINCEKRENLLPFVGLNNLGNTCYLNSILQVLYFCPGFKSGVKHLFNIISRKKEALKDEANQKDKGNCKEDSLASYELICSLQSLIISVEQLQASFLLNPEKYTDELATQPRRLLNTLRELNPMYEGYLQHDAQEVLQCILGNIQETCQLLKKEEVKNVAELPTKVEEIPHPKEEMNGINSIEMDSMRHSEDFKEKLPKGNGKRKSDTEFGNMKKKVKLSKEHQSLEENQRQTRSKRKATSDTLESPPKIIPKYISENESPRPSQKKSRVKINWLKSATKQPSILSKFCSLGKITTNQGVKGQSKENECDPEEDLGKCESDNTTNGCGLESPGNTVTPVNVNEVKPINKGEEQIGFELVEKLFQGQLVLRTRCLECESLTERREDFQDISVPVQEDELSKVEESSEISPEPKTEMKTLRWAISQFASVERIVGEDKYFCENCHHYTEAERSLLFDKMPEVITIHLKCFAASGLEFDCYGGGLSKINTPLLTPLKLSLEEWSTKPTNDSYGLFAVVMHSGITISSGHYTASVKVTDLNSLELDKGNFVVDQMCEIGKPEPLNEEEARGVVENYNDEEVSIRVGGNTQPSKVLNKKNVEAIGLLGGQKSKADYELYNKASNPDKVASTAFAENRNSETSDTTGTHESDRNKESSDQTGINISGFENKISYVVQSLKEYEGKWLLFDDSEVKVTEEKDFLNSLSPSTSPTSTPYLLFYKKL

Tested on in the first test: not listed separately
As to the kind of experiment: qHTS Assay for Lipid Storage Modulators (AID 1519; calls by dose curve). The following applies: Drosophila S3 cells, BODIPY lipid droplet/cell ratio, laser cytometry; at 57.5 µM (top of the series); cells loaded with oleic acid. A digest of the protocol:
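Cells seeded at 5,000 per well were treated with compounds over a concentration series and loaded with oleic acid (400 uM, as added). Lipid droplet fluorescence (488 nm excitation, 500-530 nm channel) was read by laser-scanning cytometry and normalized to 20 uM Triacsin C.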
On the technique in general: Quantitative high-throughput screening tests each substance at several concentrations.
In the case of `Cc1cccc(CNc2ncnc3ccc(-c4cccnc4)cc23)c1`, the activity change, negative = inhibition was 2.99% (inactive). Same read-out and setting: then `Cc1cccc(CNc2ncnc3ccc(-c4ccc5c(c4)OCO5)cc23)c1`, with 5.85% (inactive); and `c1cncc(CNc2ncnc3ccc(-c4cccnc4)cc23)c1`, with 7.28% (inactive); and `COc1cccc(-c2ccc3ncnc(N(C)Cc4ccco4)c3c2)c1`, with 1.9% (inactive). Still for that read-out and setting: then `CN(Cc1ccco1)c1ncnc2ccc(-c3cccnc3)cc12`, with 2.3% (inactive); and `Cc1cccc(CNc2ncnc3ccc(-c4ccoc4)cc23)c1`, with -3% (inactive). On the same count and under the same terms, the same measure for `COc1cccc(-c2ccc3ncnc(NCc4cccs4)c3c2)c1`: -9.22% (inactive). As for `c1nc(N2CCNCC2)c2cc(-c3ccc4c(c3)OCO4)ccc2n1`, the activity change, negative = inhibition was 13.1% (inactive).

The test is the same for the next values; noted with them: Drosophila S3 cells, BODIPY lipid droplet/cell ratio, laser cytometry; measured here: cell count channel max response; cells loaded with oleic acid.
In the case of `Cc1cccc(CNc2ncnc3ccc(-c4cccnc4)cc23)c1`, the max response was -7.82%. In the case of `Cc1cccc(CNc2ncnc3ccc(-c4ccc5c(c4)OCO5)cc23)c1`, the max response was -5.17%. On the same count and under the same terms, the same measure for `c1cncc(CNc2ncnc3ccc(-c4cccnc4)cc23)c1`: -9.9%; for `COc1cccc(-c2ccc3ncnc(N(C)Cc4ccco4)c3c2)c1`: 8.44%; for `CN(Cc1ccco1)c1ncnc2ccc(-c3cccnc3)cc12`: -8.64%. The same measure, in the same setting: then `Cc1cccc(CNc2ncnc3ccc(-c4ccoc4)cc23)c1`, with 11.4%; and `COc1cccc(-c2ccc3ncnc(NCc4cccs4)c3c2)c1`, with -18.2%. Still for that read-out and setting: then `c1nc(N2CCNCC2)c2cc(-c3ccc4c(c3)OCO4)ccc2n1`, with 9.51%.

Staying with this test, now noted: Drosophila S3 cells, BODIPY lipid droplet/cell ratio, laser cytometry; measured here: lipid channel max response; cells loaded with oleic acid.
Consider `Cc1cccc(CNc2ncnc3ccc(-c4cccnc4)cc23)c1`, for which the max response is -4.88%.

Take `Cc1cccc(CNc2ncnc3ccc(-c4ccc5c(c4)OCO5)cc23)c1`: the max response was -0.18%. `c1cncc(CNc2ncnc3ccc(-c4cccnc4)cc23)c1`: the max response was -4.35%. Take `COc1cccc(-c2ccc3ncnc(N(C)Cc4ccco4)c3c2)c1`: the max response was 7.63%. Still for that read-out and setting: then `CN(Cc1ccco1)c1ncnc2ccc(-c3cccnc3)cc12`, with -5.56%; and `Cc1cccc(CNc2ncnc3ccc(-c4ccoc4)cc23)c1`, with 6.71%.

As for `COc1cccc(-c2ccc3ncnc(NCc4cccs4)c3c2)c1`, the max response was -23.5%. On the same count and under the same terms, the same measure for `c1nc(N2CCNCC2)c2cc(-c3ccc4c(c3)OCO4)ccc2n1`: 19.9%.

The next test deals with Ubiquitin carboxyl-terminal hydrolase 1 (Homo sapiens) (UniProt O94782). The experiment in a line: Inhibitors of USP1/UAF1: Pilot qHTS (AID 504865).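 Note: rhodamine fluorescence freed from ubiquitin-rhodamine substrate followed over time; top concentration of the series differs between compounds; nearly all actives have a fitted effect of over 35% in size.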 The following applies: purified USP1/UAF1, Ub-rhodamine cleavage fluorescence; series mostly up to 54.9 µM. The method in brief:
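Kinetic fluorescence assay: 1nM USP1/UAF1, 15 min compound preincubation, then 150nM Ub-Rho; 480/540 nm.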
`Cc1cccc(CNc2ncnc3ccc(-c4cccnc4)cc23)c1`: the Potency entry is “inactive”.

Consider `COc1cccc(-c2ccc3ncnc(N(C)Cc4ccco4)c3c2)c1`, for which the Potency entry is “inactive”. With `CN(Cc1ccco1)c1ncnc2ccc(-c3cccnc3)cc12`, the Potency entry is “inactive”.

In the case of `CN(Cc1ccco1)c1ncnc2ccc(-c3ccoc3)cc12`, the Potency result was “inactive”. Still for that read-out and setting: then `Cc1cccc(CNc2ncnc3ccc(-c4ccoc4)cc23)c1`, with “inactive”; and `c1nc(N2CCNCC2)c2cc(-c3ccc4c(c3)OCO4)ccc2n1`, with “inactive”.

The next test concerns the target Calcium and integrin-binding protein 1 (Homo sapiens) (UniProt Q99828). The experiment in a line: Primary qHTS for Identification of Calcium Integrin Binding Protein 1 (CIB1) Competitor (AID 1508620).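 Note: GST tagged CIB1 binding a fluorescein labelled alphaIIb integrin peptide tracer; top concentration of the series differs between compounds.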 The following applies: CIB1-GST / FITC-alphaIIb peptide fluorescence polarization; series mostly up to 114 µM. A digest of the protocol: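 Fluorescence polarization competition: CIB1-GST (1 uM final) preincubated with compound 15 min at room temperature, then FITC-labeled alphaIIb peptide (100 nM final) added for another 15 min. Polarization read at Ex 480/Em 540.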
As to `CC(C)(C)NS(=O)(=O)c1cccc(-c2nnc(SCc3ccc(C(=O)O)cc3)n2-c2ccccc2)c1`, the Potency entry was “inactive”. Regarding `Cc1cccc(CNc2ncnc3ccc(-c4cccnc4)cc23)c1`, the Potency result was “inactive”. Turning to `Cc1cccc(CNc2ncnc3ccc(-c4ccc5c(c4)OCO5)cc23)c1`, the Potency entry was “inactive”.

As to `O=C1NC2=C(C(=O)CCC2)C(c2ccccc2Cl)N1` (centres undefined), the Potency result was “inactive”. Regarding `COc1ccc(C2Nc3ccccc3C(=O)N2Cc2ccco2)cc1CSc1c(C)cccc1C` (centres undefined), the Potency entry was “inactive”. The same measure, in the same setting: then `c1cncc(CNc2ncnc3ccc(-c4cccnc4)cc23)c1`, with “inactive”.

Regarding `COc1ccc(C2Nc3ccccc3C(=O)N2Cc2ccccn2)cc1COc1ccc(NC(C)=O)cc1` (centres undefined), the Potency result is “inactive”.

For the compound `COc1cccc(-c2ccc3ncnc(N(C)Cc4ccco4)c3c2)c1`, the Potency entry was “inactive”.

Regarding `Cc1ccc(S(=O)(=O)Nc2ccc(NS(=O)(=O)c3ccc(C)cc3)c3ncccc23)cc1`, the Potency result was “inactive”. Consider `CCCCCNc1oc(-c2cccc3ccccc23)nc1C#N`, for which the Potency result is “inactive”. With `O=C1CCCC2=C1C(c1c(Cl)cccc1Cl)N=C(Nc1nc3ccccc3o1)N2` (centres undefined), the Potency entry is “inactive”. For `CN(Cc1ccco1)c1ncnc2ccc(-c3cccnc3)cc12`, the Potency result is “inactive”. For the compound `CN(Cc1ccco1)c1ncnc2ccc(-c3ccoc3)cc12`, the Potency entry is “inactive”.

As for `O=C(O)c1ccc2c(c1)C(=O)N([C@@H](Cc1ccc(O)cc1)C(=O)O)C2=O`, the Potency result was “inactive”.

In the case of `Cc1ccc(NS(=O)(=O)c2ccc3c(ccn3C)c2)cc1C`, the Potency entry is “inactive”. With `Cc1cc(NC(=S)N2CCN(c3cccc(C(F)(F)F)c3)CC2)nc2ccccc12`, the Potency entry is “inactive”. `NC(=O)C1CCN(c2nc(-c3cc4ccccc4o3)cs2)CC1`: the Potency entry was “inactive”. Same read-out and setting: then `Cc1noc(C)c1-c1ccc(Nc2nc(-c3ccncc3)nc3ccccc23)cc1F`, with “inactive”; and `Cc1cccc(CNc2ncnc3ccc(-c4ccoc4)cc23)c1`, with “inactive”; and `Cc1ccc(S(=O)(=O)N2CCN(S(=O)(=O)c3ccc4c(c3)OCCO4)CC2)cc1`, with “inactive”. For `Cc1cc(N[S+](=O)([O-])c2cc3c(cc2Cl)NC(=O)CO3)ccc1Br`, the Potency entry was “inactive”. For the compound `CC(=O)N1CCN(c2nc(-c3ccc(Br)cc3)cs2)CC1`, the Potency result is “inactive”.

As for `O=C(CN(Cc1cccc2ccccc12)C1CC1)Nc1ccc(N2CCOCC2)cc1`, the Potency entry was “inactive”.

With `Cc1cc(C)nc(NC(=S)N2CCN(c3ccc(S(C)(=O)=O)cc3F)CC2)c1`, the Potency entry was “inactive”. The same measure, in the same setting: then `CC(=O)c1ccc(N2CCN(S(=O)(=O)c3ccc4c(c3)CCCC(=O)N4)CC2)cc1`, with “inactive”. Still for that read-out and setting: then `Cc1cnc(NC(=O)c2cc(S(=O)(=O)N(C)C)ccc2N2CCCC2)s1`, with “inactive”; and `Cc1cc2c(s1)c1cnn(Cc3ccc(C)c(F)c3)c(=O)c1n2C`, with “inactive”; and `O=S(=O)(Nc1nccs1)c1ccc(NCc2ccccc2)cc1`, with “inactive”. Still for that read-out and setting: then `Cc1ccc(OCCn2c(CCNC(=O)Cc3cccc(F)c3)nc3ccccc32)cc1`, with “inactive”; and `COc1cccc(-c2ccc3ncnc(NCc4cccs4)c3c2)c1`, with “inactive”; and `N#Cc1cccc(Nc2ncc(-c3cccc4ccccc34)o2)c1`, with “inactive”.

As to `CC(C)c1ccccc1-c1ncc(N(C)C)c(NCc2ccc(-c3cccnc3)cc2)n1`, the Potency result is “inactive”. As to `O=C(/C=C/c1cccnc1)Nc1cccc([S+](=O)([O-])Nc2ccccc2F)c1`, the Potency entry is “inactive”. For `c1nc(N2CCNCC2)c2cc(-c3ccc4c(c3)OCO4)ccc2n1`, the Potency entry was “inactive”. The same measure, in the same setting: the same measure for `COc1cccc(C2=Nn3c(nnc3-c3ccc(OC)cc3OC)SC2)c1`: “inactive”; for `O=S(=O)(NN1CCOCC1)c1ccc(Br)cc1`: “inactive”. With `CCc1ccc(NC(=O)c2cnn3c(C)cc(-c4ccccc4)nc23)cc1`, the Potency result is “inactive”. Consider `CN(C)CCCNC(=O)c1ccc(-c2cnc3c(O)cccc3c2)cc1`, for which the Potency entry is “inactive”. The same measure, in the same setting: then `O=C(O)c1ccc(-c2noc(-c3cccc(Cl)c3)n2)cc1`, with “inactive”.
